Here are results for 60 molecules from PubChem BioAssay AID743279 (National Center for Advancing Translational Sciences (NCATS), 2014).

The campaign covered roughly 360,000 compounds. About 17,000 (4.7%) were called active. Roughly 5% stayed inconclusive and do not appear here. Shown is part of a subset that was picked to be rich in actives. Values without a mark were called inactive. Rule as the data show it: active = activity change below about -50%; inconclusive = mostly about -30% to -49%; inactive = weaker than that.
% is scaled to controls: 0 for no effect and ±100 for the full control effect.

The experiment is described as follows: qHTS for Inhibitors of Inflammasome Signaling: IL-1-beta AlphaLISA Primary Screen. To be noted: THP-1 LPS/ATP IL-1B secretion, 16 h; at 57.5 µM, active compounds read low. Put shortly: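 Secreted IL-1B measured by AlphaLISA bead assay after 16 h compound exposure of THP-1 cells; compounds (final up to 57.5 uM) added 1 h before LPS (250 ng/mL) and ATP (1.25 mM) stimulation; lower signal means less secretion.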
Regarding `CCOC(=O)C1=C(C)N=c2s/c(=C\C(=O)OC)c(=O)n2C1c1ccc(OC)cc1` (stereo not given), the activity change was 10.3%. With `O=C1OCCOC2CCCc3oc(-c4ccccc4)c1c32` (stereo not given) the figure was 10.6%; with `O=C(O)c1ccc(F)c(S(=O)(=O)Nc2ccccc2)c1`, 0%. For `CCOc1ccc(OCC)c(-c2c(=O)n(OCc3ccc(Cl)cc3)c3ccccc3[n+]2[O-])c1`, the activity change is -67% (active). As for `Cc1ccc(S(=O)(=O)N(C)c2ccc(OCC(=O)NC3=NCCS3)cc2)cc1`, the figure is 23%; as for `CSc1ccc(CN2CCC2(C)C(=O)NCc2ccccc2Br)cc1` (stereo not given), 35.5%; as for `CCc1ccc(/C=C2\SC(N3CCOCC3)=NC2=O)cc1`, -62.4% (active).

On to `CC(OC(=O)c1cccnc1Cl)C(=O)NC1CCCCC1` (stereo not given), for which the activity change is -3.91%. On to `CN1CCN(C(=O)c2ccc(-c3ccc(Br)cc3)o2)CC1`, for which the activity change is -71.3% (active). On to `CCOC(=O)c1ccc2c(c1)nc(C)n2CC`, for which the activity change is -16.9%. With `O=C(c1cc(C2CCCCN2S(=O)(=O)c2ccccc2)on1)N1CCOCC1` (stereo not given) the figure was 0%; with `Cc1nc2ccccc2nc(C)c1=NOCc1ccc(Cl)cc1Cl`, 0%. As to `CN(C)/C(=N\OC(=O)c1ccccc1)c1nonc1N`, the activity change was 23.1%. Regarding `O=C1/C(=C/c2cccs2)CCc2ccccc21`, the activity change was -13.1%. With `COc1cccc(-n2nc(C(=O)N3CCN(Cc4ccccc4)CC3)c3ccccc3c2=O)c1` the figure was -16.4%; with `CC1(Oc2ccc(Cl)cc2)CCN(Cc2csc3ccccc23)C1` (stereo not given), 17.7%. As for `COc1cc(NC(=O)NCC2CCN(Cc3ccc(C)cc3)CC2)cc(OC)c1OC`, the figure is -6.99%; as for `Cn1c2c(c(=O)n(C)c1=O)C(c1cccc(F)c1)C(C#N)=C(N)O2` (stereo not given), 5.24%. Take `C[C@H](CO)N1C[C@H](C)[C@@H](CN(C)C(=O)C2CCCCC2)OCc2cnnn2CCCC1=O`: the activity change is 2.8%. As for `CCc1cccc(CC)c1N1C(=O)CC(Sc2ccccc2N)C1=O` (stereo not given), the figure is 17.8%; as for `COc1ccc(-n2cc(CNC3CCOCC3)c(-c3cccc(F)c3)n2)cc1`, -66.6% (active).

On to `COCCNc1ncnc2c1ncn2[C@H]1CN(Cc2ccc(OC)cc2)C[C@@H](CO)O1`, for which the activity change is -0.989%. On to `Cc1oc2cc3oc(=O)ccc3cc2c1C`, for which the activity change is -4.45%. With `CC1(C)CC(=O)C=C(c2ccc(COC(=O)c3cc(F)cc(F)c3)cc2)C1=O` the figure was 16.9%; with `CN1CCC(N(C)C(=O)c2ccc(Cl)c(S(=O)(=O)Nc3ccc(Cl)cc3)c2)CC1`, -20%. In the case of `Cc1cccc(NC(=S)N2CCC(C(=O)c3ccc(F)cc3)CC2)c1`, the activity change was -26.4%. On to `O=C(Cn1nnc(N2CCCCC2)n1)c1ccc(Cl)c(Cl)c1`, for which the activity change was -1.15%. With `CO/N=C(\N)c1ccc([N+](=O)[O-])cc1` the figure was -10.8%; with `O=C(/C=C/c1ccc(Cl)cc1Cl)c1cccnc1`, -59.5% (active). As for `O=C(COC(=O)CN1C(=O)C2CCCCC2C1=O)Nc1ccc(F)c(F)c1F` (stereo not given), the figure is 4.41%; as for `CN(C)C(=O)c1cccc(-c2cnc3c(NC=O)cc(-c4ccc(C(=O)N5CCOCC5)cc4)cn23)c1`, -14.1%.

For `O=C(NC1CCCCC1)c1ccc(-c2ccc(Cl)cc2)o1`, the activity change was -76.5% (active). Regarding `O=S(=O)(Nc1ccc(O)c2ccccc12)c1ccc(OC(F)(F)F)cc1`, the activity change is -70.3% (active). With `CCOC(=O)N1CCC(N2Cc3cccc(C(=O)Nc4c(C)cccc4CC)c3C2=O)CC1` the figure was -55.1% (active). With `Cc1ccc(-c2nn(-c3ccccc3)cc2C(=O)Nc2cccc(S(=O)(=O)N3CCOCC3)c2)cc1` the figure was -2.09%; with `COc1cccc(/C=C/C(=O)OCC(=O)N2CCN(c3ccccc3)CC2)c1`, -25.8%; with `CCNC(=O)C1(C)CCN(Cc2ccc(C(=O)OCC)o2)C1` (stereo not given), 0%. `O=C(NCc1ccccc1)c1onc(CSc2ccncc2)c1C(=O)NCc1ccccc1`: the activity change is 39.9%.

Regarding `C=CCNc1cnn(-c2ccc(C)cc2)c(=O)c1Cl`, the activity change is -16.2%. Turning to `CC(CC(=O)O)C(=O)c1ccc(Cl)c([N+](=O)[O-])c1` (stereo not given), the activity change was -17.6%. `Cc1ccc2nc(NC(=O)CSc3nc(=O)n(CCCN(C)C)c4c3CCC4)sc2c1`: the activity change was -21.5%. For `CC1(C)CC(N2CCN(C(c3ccccc3)c3ccccc3)CC2)=CC(=[N+]2CCCCC2)C1`, the activity change was -71.2% (active).

`COC[C@@H]1NS(=O)(=O)c2ccc(Br)cc2O[C@H]1c1ccccc1`: the activity change is 2.65%.

On to `OCC1(Cc2ccccc2C(F)(F)F)CCN(Cc2cccc3cnccc23)CC1`, for which the activity change was -72.4% (active).

On to `O=C1CC(C(=O)O)NC(=S)N1` (stereo not given), for which the activity change is 3.02%. With `COc1ccc(C2(C)ON(c3ccccc3C(F)(F)F)C2=O)cc1` (stereo not given) the figure was -62.1% (active); with `CC(=O)Nc1ccccc1C(=O)C(=O)Nc1ccc(F)cc1`, 6.97%; with `Cc1ccc(NC(=O)Cn2c(C)csc2=O)cc1`, -15.7%. For the molecule `Nc1nc(NCC2CCCO2)nc(Nc2ccccc2F)c1[N+](=O)[O-]` (stereo not given), the activity change is 0%. Take `Cc1cccc(C)c1Cn1c(C)c(C(=O)NCc2cccc(Cl)c2)sc1=O`: the activity change was -13.4%. With `CC(C)C1C(=O)N(Cc2cn(CCC3OCCO3)nn2)CCS(=O)(=O)N1Cc1ccc(-c2ccccc2C(F)(F)F)cc1` (stereo not given) the figure was -17.2%; with `N#Cc1ccc(OCC(=O)NC(=O)NC2CCS(=O)(=O)C2)cc1` (stereo not given), -12.4%; with `O=C(C1CC1)N1N=C2CCCCC2C1(O)C(F)(F)F` (stereo not given), -13%. Take `Cc1cccc(S(=O)(=O)N(C)C[C@@H]2OCc3cnnn3CCCC(=O)N([C@H](C)CO)C[C@@H]2C)c1`: the activity change is -0.819%.

In the case of `CC(C)(C)C(=O)c1c(N)[nH]c(C(=O)c2ccccc2)c1-c1ccc(F)cc1`, the activity change is 19.8%.

For the molecule `CCC(C(=O)OCCN(CC)CC)c1ccccc1` (stereo not given), the activity change was -16.3%. `Cc1ccc(CS(=O)(=O)c2ncc(Cl)c(C(=O)Nc3nnc(C)s3)n2)cc1`: the activity change is -57.1% (active). Consider `COc1ccc(CN2C(=O)C(CC(=O)NCc3cccc4ccccc34)CC(C(=O)N3CCOCC3)=C2C)cc1` (stereo not given), for which the activity change was -5.05%.

With `O=C(NCc1ccccc1)C1=C[C@@H](C2CCCCC2)C[C@@H](OCc2ccc(CO)cc2)O1`, the activity change was -17.5%.

For `CC(C)C(=O)NC(NC(=S)NC1CCS(=O)(=O)C1)C(Cl)(Cl)Cl` (stereo not given), the activity change is 15.4%.
